Pf Dd2 growth – P. falciparum Dd2 growth inhibitors, primary screen, SYBR Green fluorescence, single dose replicates; activity change, % at 10 µM; 94,000 tested, 2.3% active; 72 h; stronger effect = lower value; in the data active = activity change below about -80%; inconclusive = no clear call, values can overlap the other calls
T cruzi growth-1 – T. cruzi intracellular proliferation inhibitors, primary screen, cell-based, beta-gal Tulahuen parasites, NIH3T3 host, luminescence; AID 624255, 2012; 77,000 tested, 5.9% active; T. cruzi beta-gal in NIH3T3, GalScreen luminescence, 90 h; inhibition, % at 8.34 µM;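 active = mean inhibition above about 93%, with at least 55% of replicates each passing it, limit read from the data, passing the limit was not always enough; inconclusive = only one of those two conditions holds; inactive = neither condition holds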
C diff growth – C. difficile growth inhibitors, primary screen, HTS; Clostridium difficile clinical isolate growth, OD600, 24 h; stronger effect = lower value; growth activity, negative = inhibition, % at 16 µg/mL (by protocol); 86,000 tested, 0.25% active;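 active = mean growth activity at or below -80% and every replicate also at or below -80%; inconclusive = mean at or below -80% but some replicate above -80%; inactive = mean growth activity above -80%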;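 note: 0% = DMSO wells and -100% = levofloxacin 16 µg/mL wells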
T cruzi growth-2 – T. cruzi intracellular proliferation inhibitors, confirmation, cell-based, NIH3T3 host, beta-gal parasite, luminescence, cherry-pick | shares compounds with T cruzi growth-1 | T. cruzi beta-gal in NIH3T3, GalScreen luminescence, 90 h | inhibition, % at 8.35 µM | 5,600 tested, 72% active;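 active = mean replicate inhibition above about 95% and at least 55% of replicates individually reaching it, limit read from the data; inconclusive = only one of the two criteria is met; inactive = neither criterion is met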
T cruzi growth-3 – inhibitors of intracellular T. cruzi replication, confirmation, NIH3T3 host cells, beta-gal parasites, cherry-pick, set 2. 5,600 tested, 21% active. shares compounds with T cruzi growth-1. T. cruzi beta-gal in NIH3T3, GalScreen luminescence, 90 h. inhibition, % at 2.09 µM;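 active = mean inhibition above about 95%, with at least 55% of replicates also reaching it, limit read from the data; inconclusive = meets just one of the two conditions; inactive = meets neither condition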;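 note: plate controls were neutral control median for no effect and positive control median for full effect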
NIH3T3 tox – cytotoxicity in mouse NIH/3T3 fibroblasts, confirmation, cytotoxicity control for T. cruzi proliferation inhibitor project, cell-based, cherry-pick, single point | cytotoxicity (signal decrease), % at 8.35 µM | AID 651742, 2012 | NIH/3T3 viability, CellTiter-Glo ATP luminescence, 90 h | 5,600 tested, 14% active | shares compounds with T cruzi growth-1;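 active = mean signal decrease across replicates above about 35% based on untreated-well scatter, with enough replicates individually passing, limit read from the data; inconclusive = no rule stated though some were filed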;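 note: 0% = median of neutral control wells and 100% = median of positive control wells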
NIH3T3 tox 2 – NIH/3T3 fibroblast cytotoxicity, confirmation, cytotoxicity control, cell-based, cherry-pick, single point, set 2 | inhibition, % at 24.9 µM | shares compounds with T cruzi growth-1 | NIH/3T3 viability, CellTiter-Glo ATP luminescence, 90 h | 5,600 tested, 56% active | AID 651744, 2012;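 active = mean loss of cell viability signal at or above a set limit, and enough replicates individually reaching it; inconclusive = meets only the mean limit or only the replicate share; inactive = meets neither condition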;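 note: 0% = median of neutral control wells and 100% = median of positive control wells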
* = called active by the depositor; ? = inconclusive; . = not tested or not shown; ! = not active in a repeat. Compounds with a hit are over-represented: about 6.7% of the library has one in this group of screens.

SMILES	Pf Dd2 growth	T cruzi growth-1	C diff growth	T cruzi growth-2	T cruzi growth-3	NIH3T3 tox	NIH3T3 tox 2
C[C@@H]1CN([C@H](C)CO)C(=O)c2cc(Br)cnc2O[C@@H]1CN(C)C(=O)c1ccc(F)cc1	-3	.	-3	.	.	.	.
C[C@@H]1CCCCO[C@H](CN(C)C(=O)NC2CCCCC2)[C@H](C)CN([C@@H](C)CO)C(=O)c2cc(NC(=O)c3ccccc3)ccc2O1	-56	65	-2	.	.	.	.
C[C@@H]1CCCCO[C@H](CN(C)C(=O)Nc2ccccc2)[C@H](C)CN([C@@H](C)CO)C(=O)c2cc(NC(=O)Nc3ccc(C(F)(F)F)cc3)ccc2O1	-39	.	7	.	.	.	.
CO[C@@H]1CN(C)C(=O)c2cc(NC(=O)Nc3ccccc3F)ccc2OC[C@@H](C)N(Cc2ccccc2F)C[C@H]1C	-66	52	0	.	.	.	.
COc1ccc(NC(=O)N2CCCCN3[C@H](CO)[C@@H](c4ccc(-c5ccccc5C)cc4)[C@H]3C2)cc1	-46	109*	21	103*	79	40*	103*
C[C@@H]1CN([C@@H](C)CO)C(=O)c2ccccc2-c2ccccc2CO[C@H]1CN(C)C(=O)c1ccncc1	8	40	-3	.	.	.	.
COc1ccc(C#Cc2ccc3c(c2)[C@H]2[C@H](CCN2C(=O)C2CC2)[C@@H](CO)N3)cc1	-46	116*	15	93	36	7	14
Cc1ccc(S(=O)(=O)N(C)C[C@H]2Oc3ccc(NC(=O)C4CCCCC4)cc3CC(=O)N([C@@H](C)CO)C[C@H]2C)cc1	-39	34	-1	.	.	.	.
O=C(C[C@H]1C[C@@H]2c3cc(NC(=O)C4CCOCC4)ccc3O[C@@H]2[C@H](CO)O1)NCCN1CCCCC1	0	171*	-8	75	10	13	-1
COc1ccc(-c2ccc3n(c2=O)C[C@@H]2[C@@H](CO)[C@H](C(=O)N(C)C)N(CC4CC4)[C@H]32)cc1	-3	103*	10	22	9	-3	19
CCCC#Cc1ccc([C@H]2[C@H]3CN(S(=O)(=O)c4ccccc4C)CCCCN3[C@H]2CO)cc1	-8	65	18	.	.	.	.
COc1ccccc1CN1[C@@H]2Cn3c(ccc(C4=CCCC4)c3=O)[C@H]1[C@@H](C(=O)N(C)C)[C@@H]2CO	.	56	2	.	.	.	.
COc1cccc(CN2CCC3(CC2)CN(C(=O)Nc2ccc(F)cc2)[C@H](CO)c2c3c3ccc(OC)cc3n2C)c1	-35	.	52	.	.	.	.
O=C(C[C@H]1CC[C@H]2[C@@H](COC[C@H](O)CN2C(=O)Nc2ccc(C(F)(F)F)cc2)O1)NC1Cc2ccccc2C1	-30	121*	-90*!	105*	53	51*	107*
O=C(C[C@H]1C=C[C@@H](NC(=O)c2ccncc2)[C@@H](CO)O1)NCC1CCCCC1	.	.	3	.	.	.	.
CN1C(=O)c2cc(NC(=O)Nc3ccccc3F)ccc2OC[C@H]2O[C@@H](CC(=O)NCc3ccc(-c4ccccc4)cc3)CC[C@H]21	-10	95	1	.	.	.	.
CN1c2ccc(-c3ccccc3)cc2[C@H]2[C@H](CCN2C(=O)c2ccncc2)[C@H]1CO	14	103*	-9	107*	48	18	11
N#Cc1cccc(-c2ccc([C@@H]3[C@@H](CO)N4CCCCN(C(=O)Nc5ccccc5)C[C@@H]34)cc2)c1	0	108*	16	107*	70	42*	93*
N#C[C@H]1[C@H](c2ccc(C3=CCCCC3)cc2)[C@@H](CO)N1S(=O)(=O)c1ccccc1	-18	86	4	.	.	.	.
C[C@H]1CN([C@@H](C)CO)C(=O)c2cc(C3=CCCCC3)cnc2O[C@H]1CN(C)C(=O)C1CCOCC1	21	67	-5	.	.	.	.
COc1cccc(C(=O)Nc2ccc3c(c2)OC[C@H](C)N(C)C[C@H](C)[C@H](OC)CN(C)C3=O)c1	16	-62	-4	.	.	.	.

Compound activity from PubChem BioAssay.
